Several values for one entry are separate records, joined by “and”; a condition that tells them apart may be missing. Identical values can stand only once. Results filed as inconclusive are left out. The source holds several records for some structures; these can differ, active in one and inactive in another. Activity calls are given as the source filed them. Unless noted, calls come from the whole dose curve; as a rule, active = well fitted curve in the direction sought with a large enough effect; inconclusive = small, poorly fitted or top-dose-only effect, or another doubt; inactive = no such curve, though single readings can be large; an effect the other way counts as inactive or inconclusive.
How the values were obtained:
[1] = target: Alpha-galactosidase A (Homo sapiens) (UniProt P06280); assay: Counterscreen for Glucocerebrosidase Inhibitors: qHTS Assay for Human alpha-Galactosidase at pH 4.5 (AID 992); conditions: purified enzyme, fluorogenic substrate; series mostly up to 76.9 µM; note: 0% is about no effect
Method in brief: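 Human enzyme (2 nM) with 80 uM 4-methylumbelliferyl alpha-D-galactopyranoside in 50 mM citric acid, 0.005% Tween-20, pH 4.5, 20 min at room temperature. Compounds 0.7 nM–77 uM; fluorescence Ex 365/Em 440 after pH 10 stop; AC50 from Hill fits.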

[2] = target: Alpha-galactosidase (Coffea arabica) (UniProt Q42656); assay: Counterscreen for Glucocerebrosidase Inhibitors: qHTS Assay for Coffee Bean alpha-Galactosidase at pH 5.9 (AID 998); conditions: coffee bean alpha-galactosidase enzyme assay; series mostly up to 76.9 µM;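 note: plate controls were uninhibited enzyme for no effect and no-enzyme basal signal for full effect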
Method in brief: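 Green coffee bean enzyme (2 nM) with 4-methylumbelliferyl alpha-D-galactopyranoside (80 uM) in 50 mM citric acid, 0.005% Tween-20, pH 5.9, 20 min at room temperature; compounds 0.7 nM–77 uM. Stopped at pH 10, fluorescence Ex365/Em440; Hill-fit AC50.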

[3] = Validation of Assay for Modulators of Lamin A Splicing (AID 1459; active = well fitted curve in the direction sought with a large enough effect in the signal ratio; the % refers to the signal ratio;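 note: cells exposed to compound for two days before reading; 0% is about no effect; ratio rise marks activators and ratio drop marks inhibitors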); conditions: Lamin A splicing dual RFP/GFP fluorescence reporter; series mostly up to 9.22 µM
Method in brief: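 Dual-reporter HeLa S3 line (lamin A-EGFP minigene, DsRed2) treated with compounds 48 hrs, 0.5% DMSO final. Endpoint: EGFP/DsRed2 total intensity ratio from laser-scanning microplate cytometry.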

[4] = qHTS Assay for Lipid Storage Modulators (AID 1519; calls by dose curve; note: potency is the fitted concentration of half-maximal effect; for activity change, negative = inhibition: % is set by controls: 0 for no effect and ±100 for the full control effect); conditions: Drosophila S3 cells, BODIPY lipid droplet/cell ratio, laser cytometry, cells loaded with oleic acid
Method in brief: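 Cells seeded at 5,000 per well were treated with compounds over a concentration series and loaded with oleic acid (400 uM, as added). Lipid droplet fluorescence (488 nm excitation, 500-530 nm channel) was read by laser-scanning cytometry and normalized to 20 uM Triacsin C.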

[5] = target: DNA repair nuclease/redox regulator APEX1 (Homo sapiens) (UniProt P27695); assay: qHTS Validation Assay for Inhibitors of the Human Apurinic/apyrimidinic Endonuclease 1 (APE1) (AID 1705;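 note: TAMRA fluorescence gain over two minutes as APE1 cuts a quenched THF abasic duplex; % is set by controls: 0 for no effect and ±100 for the full control effect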); conditions: purified APE1 endonuclease activity, fluorescence, titration; series mostly up to 57.1 µM
Method in brief: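 Substrate: 50 nM final fluorophore/quencher THF-abasic duplex. Enzyme preincubated with compounds 15 min, RT. Progress derived from fluorescence difference, third minus first kinetic read.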

[6] = measured here: cell count channel max response
[7] = measured here: lipid channel max response

Chain of Alpha-galactosidase A (Homo sapiens) (P06280 whole entry, looked up): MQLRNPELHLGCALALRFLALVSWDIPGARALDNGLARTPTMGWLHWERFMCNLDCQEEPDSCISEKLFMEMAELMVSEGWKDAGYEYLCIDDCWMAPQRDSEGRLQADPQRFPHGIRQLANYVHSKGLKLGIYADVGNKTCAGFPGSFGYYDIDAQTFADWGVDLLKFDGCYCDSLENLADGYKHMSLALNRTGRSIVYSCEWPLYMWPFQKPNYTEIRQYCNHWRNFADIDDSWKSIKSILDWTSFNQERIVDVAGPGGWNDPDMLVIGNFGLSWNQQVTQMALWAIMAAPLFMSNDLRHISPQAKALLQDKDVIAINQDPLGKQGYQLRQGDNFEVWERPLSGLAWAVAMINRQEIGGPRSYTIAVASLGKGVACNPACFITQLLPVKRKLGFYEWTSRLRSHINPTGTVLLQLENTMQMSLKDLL
Chain of Alpha-galactosidase (Coffea arabica) (Q42656 whole entry, looked up): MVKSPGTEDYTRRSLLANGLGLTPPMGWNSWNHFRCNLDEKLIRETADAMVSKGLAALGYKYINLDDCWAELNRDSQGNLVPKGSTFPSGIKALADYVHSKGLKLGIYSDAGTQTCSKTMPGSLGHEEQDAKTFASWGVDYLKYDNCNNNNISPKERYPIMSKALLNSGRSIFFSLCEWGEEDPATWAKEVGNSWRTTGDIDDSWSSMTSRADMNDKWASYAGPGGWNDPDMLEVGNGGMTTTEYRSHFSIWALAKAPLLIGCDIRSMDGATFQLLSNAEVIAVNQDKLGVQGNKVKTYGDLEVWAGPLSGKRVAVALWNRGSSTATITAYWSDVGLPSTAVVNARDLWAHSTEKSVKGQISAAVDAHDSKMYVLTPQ
Chain of DNA repair nuclease/redox regulator APEX1 (Homo sapiens) (P27695 whole entry, looked up): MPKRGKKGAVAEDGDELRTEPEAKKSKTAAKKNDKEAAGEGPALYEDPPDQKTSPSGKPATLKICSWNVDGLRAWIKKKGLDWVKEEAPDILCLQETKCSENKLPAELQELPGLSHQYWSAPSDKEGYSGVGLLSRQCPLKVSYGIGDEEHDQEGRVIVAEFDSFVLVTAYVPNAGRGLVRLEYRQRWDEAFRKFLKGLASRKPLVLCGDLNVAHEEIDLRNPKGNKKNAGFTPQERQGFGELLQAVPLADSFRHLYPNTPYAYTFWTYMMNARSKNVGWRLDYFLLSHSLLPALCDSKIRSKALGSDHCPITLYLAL

Structure (SMILES)	outcome [1]	outcome [2]	outcome [3]	activity change, negative = inhibition ([4]; at 25.7 µM (top of the series))	max response [4, 6]	max response [4, 7]	outcome [5]	activity change, negative = inhibition ([4]; at 57.5 µM (top of the series))	Potency [4]
CCn1cc(C(=O)O)c(=O)c2ccc(C)nc21	inactive	inactive	inactive	1.82% (inactive)	0.0975%	0.934%	inactive	–	–
CC(CCc1ccccc1)NC(C)C(O)c1ccc(O)cc1 (stereo unspecified)	–	–	–	–	-1.34%	0.25%	inactive	1.71% (inactive)	–
Cc1ccc(-c2nc3ccc(C)cn3c2CC(=O)N(C)C)cc1	–	–	–	–	1.87%	4.31%	–	1.62% (inactive)	–
CC(C)=CC1C(C(=O)OCc2cccc(Oc3ccccc3)c2)C1(C)C (stereo unspecified)	–	–	–	–	10.5%	23.2%	–	8.71% (inactive)	–
CCCN1CCC[C@@H]2Cc3[nH]ncc3C[C@H]21	inactive	inactive	–	-0.566% (inactive)	-11.1% and 10.4%	-11.8% and 9.61%	–	-0.922% (inactive)	–
O=P1(NCCCl)OCCCN1CCCl (stereo unspecified)	–	–	–	-0.105% (inactive)	-5.65%	-6.2%	–	–	–
CNCCC(Oc1ccc(C(F)(F)F)cc1)c1ccccc1 (stereo unspecified)	–	–	–	–	-0.474%	3.92%	inactive	1.75% (inactive)	–
Cc1cccc(C)c1NC1=NCCCS1	inactive	inactive	inactive	0.794% (inactive)	4% and -18.4%	4.95% and -18.3%	inactive	0.68% (inactive)	–
CC(=O)[C@H]1CC[C@H]2[C@@H]3CC[C@H]4C[C@H](O)CC[C@]4(C)[C@H]3C(=O)C[C@]12C	inactive	inactive	inactive	–	15.7%	15.5%	inactive	-2.01% (inactive)	–
CNCCCN1c2ccccc2CCc2ccccc21	–	inactive	–	-4.5% (inactive)	-2.23% and 21.3%	-6.66% and 25.9%	–	0.465% (inactive)	–
c1ccc(C2CC2)c(OCC2=NCCN2)c1	inactive	inactive	–	–	15.2%	26.1%	inactive	8.25% (inactive)	–
CC(C)=CCOc1c2occc2cc2ccc(=O)oc12	–	–	–	–	5.47%	25.6%	–	17.7% (inactive)	–
Cc1ccc(S(=O)(=O)N[C@@H](CCCCN)C(=O)CCl)cc1	inactive	inactive	–	–	1.11%	0.09%	inactive	-0.107% (inactive)	–
NCC1(CC(=O)O)CCCCC1	inactive	inactive	–	-2.01% (inactive)	-7.98% and 4.74%	-6.8% and 4.42%	inactive	1.35% (inactive)	–
Cc1ncc(CNC(=O)N(CCCl)N=O)c(N)n1	inactive	inactive	–	–	9.89%	18%	inactive	4.94% (inactive)	–
Fc1ccc(C(OCCN2CCN(CCCc3ccccc3)CC2)c2ccc(F)cc2)cc1	inactive	inactive	–	-2.3% (inactive)	-18.7%	-16.6%	inactive	–	–
c1ccc2c(c1)OCC(C1=NCCN1)O2 (stereo unspecified)	–	–	–	–	8.3%	9.22%	inactive	0.671% (inactive)	–
O=C1NCN(c2ccccc2)C12CCN(CC1COc3ccccc3O1)CC2 (stereo unspecified)	–	–	inactive	–	10.9%	12.8%	inactive	1.66% (inactive)	–
Cc1cc2c(C(C)C)c(O)c(O)c(C=O)c2c(O)c1-c1c(C)cc2c(C(C)C)c(O)c(O)c(C=O)c2c1O	–	–	–	–	-14.5%	-19.7%	–	-15.2% (inactive)	–
CN1C[C@H](CNC(=O)OCc2ccccc2)C[C@@H]2c3cccc4c3c(cn4C)C[C@H]21	inactive	inactive	–	–	-34%	-33%	inactive	1.3% (inactive)	–
O=c1[nH]c2ccccc2n1CCCN1CCC(n2c(=O)[nH]c3cc(Cl)ccc32)CC1	inactive	inactive	–	0.586% (inactive)	2.1% and 12.4% and -15.6%	4.47% and 17.4% and -21%	inactive	4.6% (inactive) and -5.66% (inactive)	–
CC[N+]1(C)CCCC(OC(=O)C(O)(c2ccccc2)c2ccccc2)C1 (stereo unspecified)	–	–	–	–	5.8%	23.3%	–	8.59% (inactive)	–
NN=C(N)N	inactive	inactive	–	–	12.1% and -0.681%	15.5% and -2.91%	inactive	1.91% (inactive) and 1.41% (inactive)	–
Nc1ccncc1	inactive	inactive	–	–	-7.26% and -3.5%	-10.8% and 8.53%	inactive	-5.36% (inactive) and 3.03% (inactive)	–
NCC(CC(=O)O)c1ccc(Cl)cc1 (stereo unspecified)	inactive	inactive	–	–	16.5%	28.7%	inactive	7.61% (inactive)	–
NCCc1cc(O)c(O)cc1O	–	–	–	–	5.57%	16.6%	–	7.71% (inactive)	–
CC(C)C(=O)Nc1ccc([N+](=O)[O-])c(C(F)(F)F)c1	–	inactive	–	-0.701% (inactive)	-6.26% and 5.61%	-1.94% and 19.5%	–	9.96% (inactive)	–
CC(C)CC(N(C)C)C1(c2ccc(Cl)cc2)CCC1 (stereo unspecified)	–	–	–	–	5.29%	6.62%	–	0.545% (inactive)	–
O=c1c(O)c(-c2ccc(O)c(O)c2)oc2cc(O)cc(O)c12	–	inactive	–	–	-77.5% and 18.5%	-93.3% and 29.8%	–	8.54% (inactive)	39.8 µM (active)

From PubChem BioAssay (NCATS)
